Assay results taken from PubChem BioAssay (Tox21).
Results filed as inconclusive are left out. Activity calls are given as the source filed them. Calls follow the shape of the dose curve; as a rule, active = well fitted curve in the direction sought with a large enough effect in the repeat runs; inconclusive = weak or mixed curves; inactive = no such curve, though single readings can be large; an effect the other way counts as inactive or inconclusive.

Assays:
[1] = A CellTox Green Cytotoxicity Assay to monitor cytotoxicity in HEK293 cells - 32 hour (AID 1224881); also: nearly all actives have a fitted effect of over 40% in size
Procedure, shortened: (§1)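 Dead-cell fluorescence measured kinetically: asymmetric cyanine dye, HEK293, 600 cells/well, 5 h settle, 23 nL cpd/DMSO, 37 C, reads 0–40 h every 8 h.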

[2] = A CellTox Green Cytotoxicity Assay to monitor cytotoxicity in HepG2 cells - 0 hour (AID 1224882); also: nearly all actives have a fitted effect of over 35% in size
Procedure, shortened: (§2)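 First, HepG2 cells (600/well) mixed with reagent were plated; second, after 5 h at 37 C they received compounds via pintool; third, fluorescence was measured at 0 h through 40 h at 8 h intervals.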

[3] = A CellTox Green Cytotoxicity Assay to monitor cytotoxicity in HepG2 cells - 32 hour (AID 1224883); also: nearly all actives have a fitted effect of over 50% in size
Procedure, shortened: as §2

[4] = A CellTox Green Cytotoxicity Assay to monitor cytotoxicity in HEK293 cells - 8 hour (AID 1224884); also: nearly all actives have a fitted effect of over 35% in size
Procedure, shortened: as §1

[5] = qHTS RealTime-Glo MT Cell Viability Assay in HepG2 cells - 16 hour (AID 1224885); also: nearly all actives have a fitted effect of over 50% in size
Procedure, shortened: (§3)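 Viability was tracked continuously by NanoLuc luminescence from prosubstrate reduced by living HepG2 cells, at successive time points over 40 h of compound exposure. Cells with reagent were preincubated 5 h at 37 °C before compound addition.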

[6] = qHTS RealTime-Glo MT Cell Viability Assay in HEK293 cells - 24 hour (AID 1224886); also: top concentration of the series differs between compounds; nearly all actives have a fitted effect of over 50% in size
Procedure, shortened: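 Viability tracked continuously by luminescence as live cells reduce a prosubstrate for NanoLuc; HEK293 cells preincubated 5 h, compound-treated at 37 C, and read at 0, 8, 16, 24, 32 and 40 h.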

[7] = qHTS RealTime-Glo MT Cell Viability Assay in HEK293 cells - 8 hour (AID 1224887); also: top concentration of the series differs between compounds; nearly all actives have a fitted effect of over 50% in size
Procedure, shortened: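 600 HEK293 cells per well, dispensed already mixed with RealTime-Glo MT reagents. Compound dosing came 5 h later. The same wells were read for luminescence at 0, 8, 16, 24, 32 and 40 h of exposure at 37 C.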

[8] = A CellTox Green Cytotoxicity Assay to monitor cytotoxicity in HEK293 cells - 16 hour (AID 1224888); also: nearly all actives have a fitted effect of over 35% in size
Procedure, shortened: as §1

[9] = qHTS RealTime-Glo MT Cell Viability Assay in HepG2 cells - 0 hour (AID 1224889); also: nearly all actives have a fitted effect of over 50% in size
Procedure, shortened: as §3

[10] = A CellTox Green Cytotoxicity Assay to monitor cytotoxicity in HepG2 cells - 8 hour (AID 1224890); also: nearly all actives have a fitted effect of over 45% in size
Procedure, shortened: as §2
% is scaled to controls: 0 for no effect and ±100 for the full control effect.

CCCOC(=O)CC
inactive: outcome [1] | Potency [2] | Potency [3] | outcome [4] | outcome [5] | Potency [6] | Potency [7] | outcome [8] | Potency [9] | outcome [10]

Nc1ccn([C@@H]2O[C@H](CO)[C@@H](O)[C@@H]2O)c(=O)n1
inactive: outcome [1] | Potency [2] | Potency [3] | outcome [4] | outcome [5] | Potency [6] | Potency [7] | outcome [8] | Potency [9] | outcome [10]

O=C(O)c1cn(C2CC2)c2cc(N3CCNCC3)c(F)cc2c1=O
inactive: outcome [1] | Potency [2] | Potency [3] | outcome [4] | outcome [5] | Potency [6] | Potency [7] | outcome [8] | Potency [9] | outcome [10]

CO/N=C(\C(=O)N[C@@H]1C(=O)N2C(C(=O)O)=C(CSc3nc(=O)c(O)nn3C)CS[C@H]12)c1csc(N)n1
inactive: outcome [1] | Potency [2] | Potency [3] | outcome [4] | outcome [5] | Potency [6] | Potency [7] | outcome [8] | Potency [9] | outcome [10]

NC(CCC(=O)O)C(=O)O (centres undefined)
inactive: outcome [1] | Potency [2] | Potency [3] | outcome [4] | outcome [5] | Potency [6] | Potency [7] | outcome [8] | Potency [9] | outcome [10]

CNC(=O)Nc1ccc(Cl)c(Cl)c1
inactive: outcome [1] | Potency [2] | Potency [3] | outcome [4] | outcome [5] | Potency [6] | Potency [7] | outcome [8] | Potency [9]

C[N+](C)(C)CCCCCCCCCC[N+](C)(C)C
inactive: outcome [1] | Potency [2] | Potency [3] | outcome [4] | outcome [5] | Potency [6] | Potency [7] | outcome [8] | Potency [9] | outcome [10]

CCCCCCCCCCCCCCC(=O)O
inactive: outcome [1] | Potency [2] | Potency [3] | outcome [4] | outcome [5] | Potency [6] | Potency [7] | outcome [8] | Potency [9] | outcome [10]

CC1=NS(=O)(=O)c2cc(Cl)ccc2N1
inactive: outcome [1] | Potency [2] | Potency [3] | outcome [4] | outcome [5] | Potency [6] | Potency [7] | outcome [8] | Potency [9] | outcome [10]

CNCCO
inactive: outcome [1] | Potency [2] | Potency [3] | outcome [4] | outcome [5] | Potency [6] | Potency [7] | outcome [8] | Potency [9] | outcome [10]

CCN[C@@H]1C[C@H](N)[C@@H](OC2OC(CN)=CCC2N)[C@H](O)[C@H]1O[C@H]1OC[C@](C)(O)[C@H](NC)[C@H]1O (some centres undefined)
inactive: cytotoxicity increase [1] 8.84% [at 0.29 µM] | cytotoxicity [2] 3.46% [at 0.29 µM] | cytotoxicity increase [3] -3.76% [at 0.29 µM] | cytotoxicity increase [4] -0.876% [at 0.29 µM] | activity change, negative = cytotoxic [5] 0.169% [at 0.29 µM] | activity change, negative = cytotoxicity [6] 3.34% [at 0.29 µM] | activity change, negative = cytotoxicity [7] 0.47% [at 0.29 µM] | activity change [8] 1.26% [at 0.29 µM] | activity change, negative = cytotoxicity [9] 0.414% [at 0.29 µM] | cytotoxicity increase [10] 3.81% [at 0.29 µM]

C=CC(C)(CCC=C(C)C)OC(=O)CC (centres undefined)
inactive: outcome [1] | Potency [2] | Potency [3] | outcome [4] | outcome [5] | Potency [6] | Potency [7] | outcome [8] | Potency [9] | outcome [10]

CCCCCCCC1CCCC1=O (centres undefined)
inactive: outcome [1] | Potency [2] | Potency [3] | outcome [4] | outcome [5] | Potency [6] | Potency [7] | outcome [8] | Potency [9] | outcome [10]

COc1ccc2cc1Oc1cc3c(cc1OC)CC[N+](C)(C)[C@H]3Cc1ccc(cc1)Oc1c(OC)c(OC)cc3c1[C@@H](C2)[N+](C)(C)CC3
inactive: outcome [1] | Potency [2] | Potency [3] | outcome [4] | outcome [5] | Potency [6] | Potency [7] | outcome [8] | Potency [9] | outcome [10]

CCCCOCCOC(=O)CCCCCCCCC(=O)OCCOCCCC
inactive: outcome [1] | Potency [2] | Potency [3] | outcome [4] | outcome [5] | Potency [6] | Potency [7] | outcome [8] | Potency [9] | outcome [10]

CCCCCCCCCCCCSC
inactive: outcome [1] | Potency [2] | Potency [3] | outcome [4] | outcome [5] | Potency [6] | Potency [7] | outcome [8] | Potency [9] | outcome [10]

CCOC(=O)COc1cc(-n2ncc(C(F)(F)F)c(C)c2=O)c(F)cc1Cl
inactive: outcome [1] | Potency [2] | Potency [3] | outcome [4] | outcome [5] | Potency [6] | Potency [7] | outcome [8] | Potency [9] | outcome [10]

CC[C@H]1OC(=O)[C@H](C)[C@@H](O[C@H]2C[C@@](C)(OC)[C@@H](O)[C@H](C)O2)[C@H](C)[C@@H](O[C@@H]2O[C@H](C)C[C@H](N(C)C)[C@H]2O)[C@](C)(OC)C[C@@H](C)C(=O)[C@H](C)[C@@H](O)[C@]1(C)O
inactive: outcome [1] | Potency [2] | Potency [3] | outcome [4] | outcome [5] | Potency [6] | Potency [7] | outcome [8] | Potency [9] | outcome [10]

CC(CO)(CO)[N+](=O)[O-]
inactive: outcome [1] | Potency [2] | Potency [3] | outcome [4] | outcome [5] | Potency [6] | Potency [7] | outcome [8] | Potency [9] | outcome [10]

Cc1ccnc(NS(=O)(=O)c2ccc(N)cc2)n1
inactive: outcome [1] | Potency [2] | Potency [3] | outcome [4] | outcome [5] | Potency [6] | Potency [7] | outcome [8] | Potency [9] | outcome [10]

O=C(O)CC(C(=O)O)S(=O)(=O)O (centres undefined)
inactive: outcome [1] | Potency [2] | Potency [3] | outcome [4] | outcome [5] | Potency [6] | Potency [7] | outcome [8] | Potency [9] | outcome [10]

NCCCC(N)(C(=O)O)C(F)F (centres undefined)
inactive: outcome [1] | Potency [2] | Potency [3] | outcome [4] | outcome [5] | Potency [6] | Potency [7] | outcome [8] | Potency [9] | outcome [10]
